Rows were chosen to be rich in hits. Some 3.3% of all compounds tested hit in one or more screens of this group.
ERa SRC1 pot: enhancers of ERα–SRC-1 coactivator binding, primary screen, biochemical, TR-FRET, ERα LBD, low estradiol | Estrogen receptor (Homo sapiens), P03372 | AID 639, 2007 | actives 1.3% (n = 86,000) | coactivator binding (% of control), % at 25.6 µM | TR-FRET ERalpha-LBD/SRC-Cy5 coactivator binding, 2 h; 100 = basal binding, no effect; in the data active = activity above about 200%;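 note: binding measured in presence of low estradiol as agonist stimulus; 0% = peptide alone without receptor and 100% = receptor with peptide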
ERa coact inh: ERα–SRC-1 coactivator interaction inhibitors, primary screen, biochemical, TR-FRET, ERα LBD, estradiol-bound. Estrogen receptor (Homo sapiens), P03372. TR-FRET ER-alpha LBD / SRC-1 peptide. inhibition, % at 25.6 µM. actives 1.7% (n = 86,000). AID 629, 2007; in the data active = inhibition above about 50%;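 note: 0% = receptor plus peptide control and 100% = peptide only without receptor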
Smad3 inh: Smad3/FoxH1 peptide binding inhibitors, primary screen, biochemical, TR-FRET | actives 0.29% (n = 88,000) | inhibition, % at 25 µM | TR-FRET Smad3/Dy647-FoxH1 peptide binding, europium anti-His | AID 630, 2007;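 active = compounds that reduce the energy-transfer binding signal between the protein and its labelled peptide by more than half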;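 note: 0% = Smad3 plus labelled peptide maximal FRET and 100% = peptide-only background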
Target sequence (P84022 whole entry, looked up): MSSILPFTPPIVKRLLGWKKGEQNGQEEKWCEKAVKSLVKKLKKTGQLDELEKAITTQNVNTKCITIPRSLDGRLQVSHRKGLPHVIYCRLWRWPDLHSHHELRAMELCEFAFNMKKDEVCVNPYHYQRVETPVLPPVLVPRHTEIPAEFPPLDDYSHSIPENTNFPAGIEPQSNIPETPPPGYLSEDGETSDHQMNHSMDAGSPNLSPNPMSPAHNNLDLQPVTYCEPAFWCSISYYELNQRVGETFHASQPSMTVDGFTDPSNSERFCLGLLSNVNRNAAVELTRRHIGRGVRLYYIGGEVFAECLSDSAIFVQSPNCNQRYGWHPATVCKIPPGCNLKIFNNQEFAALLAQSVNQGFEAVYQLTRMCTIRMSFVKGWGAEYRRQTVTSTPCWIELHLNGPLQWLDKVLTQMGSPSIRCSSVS
FAK blocker: FAK kinase inhibitors, primary screen, biochemical. Focal adhesion kinase 1 (Homo sapiens), Q05397. biochemical FAK kinase activity assay. inhibition, %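 (tested at 7 µM)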. actives 0.84% (n = 97,000). AID 727, 2007;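 note: 0% = DMSO and 100% = reference compound high control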
ERb SRC1 inh: inhibitors of ERβ-SRC1 coactivator interaction, primary screen, biochemical, TR-FRET, ERβ LBD, SRC-1 peptide; Estrogen receptor beta (Homo sapiens), Q92731; TR-FRET ER-beta LBD / SRC1-Cy5 peptide binding; receptor agonist-loaded with 1 µM estradiol; inhibition, % at 25.6 µM; actives 1.3% (n = 86,000); AID 633, 2007;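 active = compounds whose percent inhibition of the receptor-coactivator binding signal exceeds about 50% in the single-dose screen, limit read from the data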;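 note: 0% = receptor plus peptide wells without compound and 100% = peptide-only wells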
Candida biofilm: clotrimazole potentiators killing Candida biofilms, primary screen, with clotrimazole, Alamar Blue; C. albicans biofilm + clotrimazole; actives 0.14% (n = 85,000); inhibition, % at 6 µM;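 active = inhibition above 20%; inactive = inhibition below 20%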;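 note: preformed 24 hr biofilms exposed to compound for 48 hr; 0% = biofilm without compound and 100% = blank killed by clotrimazole plus chlorhexidine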
FAK inh conf: FAK kinase inhibitors, retest, confirmation, biochemical; FAK kinase biochemical inhibition assay; shares compounds with FAK blocker; AID 794, 2007; inhibition, % at 7 µM; actives 28% (n = 750)
The depositor's hits bear a star; [ ] = remark or other dose. Cut-off read from the data, not from the text of the source, unless noted: active = inhibition above about 19%; inactive = the rest.

`CC(C)(C)C(=O)c1sc(Nc2ccccc2)nc1N` gave ERa SRC1 pot 88, ERa coact inh 13, Smad3 inh 2, FAK blocker 32*, ERb SRC1 inh 1, Candida biofilm 6 and FAK inh conf 19.
Cc1sc(NC(=O)c2sc3nc4c(C)cccc4cc3c2N)c(C#N)c1C was read as FAK blocker 29* and FAK inh conf 7.
For COC(=O)c1cc(-c2ccc3ccccc3c2)[nH]c(=O)c1C#N the results were Smad3 inh 4.
`O=C(c1cc(-c2cccs2)nc2ccccc12)N1CCN(S(=O)(=O)c2cccc(F)c2)CC1` gave ERa SRC1 pot 126, ERa coact inh 8, Smad3 inh -14, FAK blocker 1, ERb SRC1 inh 3 and Candida biofilm 8.
O=C1c2cccc(Cl)c2C(=O)c2c1cccc2N1CCCC1 was read as FAK blocker 6.
`O=C1Nc2ccccc2Nc2ncccc21` gave FAK blocker 39* and FAK inh conf 12.
`CC(=O)[C@H]1[C@@H]2C(=O)N(c3cccc(Cl)c3)C(=O)[C@@H]2[C@H]2c3ccccc3C=CN21` gave ERa SRC1 pot 62, ERa coact inh 19, Smad3 inh 10, FAK blocker 23*, ERb SRC1 inh 31, Candida biofilm 11 and FAK inh conf 6.
For COc1ccc(-c2coc3cc4oc(=O)cc(C)c4cc23)cc1F the results were FAK blocker 36* and FAK inh conf 23*.
Screening O=C(NCc1ccco1)c1cc(-c2ccc3c(c2)OCO3)on1 returned ERa SRC1 pot 261*[fluorescence artefact?], ERa coact inh 26, Smad3 inh 6, FAK blocker 3, ERb SRC1 inh 11 and Candida biofilm 8.
`Cc1ccc(Cl)cc1NC(=O)CC1NCCNC1=O` (centres undefined) gave ERa SRC1 pot 100, ERa coact inh 0, Smad3 inh -1, FAK blocker -2, ERb SRC1 inh 1 and Candida biofilm 4.
`COc1cccc2sc(Nc3nnc(-c4cccs4)o3)nc12` gave ERa SRC1 pot 89, ERa coact inh 16, Smad3 inh -5, FAK blocker -5, ERb SRC1 inh 14 and Candida biofilm 5.
Cc1ccc(-n2nc3ccc(NC(=O)c4ccc5c(c4)OCO5)cc3n2)cc1 was read as ERa SRC1 pot 60, ERa coact inh 88*[fluorescence artefact?], Smad3 inh 11, FAK blocker 25*, ERb SRC1 inh 66*[fluorescence artefact?], Candida biofilm 7 and FAK inh conf 15.
For O=C(CSc1nnc2sc3ccccc3n12)c1ccco1 the results were ERa SRC1 pot 60, ERa coact inh 45, Smad3 inh 2, FAK blocker 3, ERb SRC1 inh 28 and Candida biofilm 8.
Screening Nc1ncnc2c1ncn2C[C@@H](O)C(=O)O returned Smad3 inh 1.
COC(=O)c1ccc(COc2ccc(/C=C(\C#N)c3nc4ccccc4[nH]3)cc2OC)o1 was read as FAK blocker 56* and FAK inh conf 23*.
For COc1ccc(-c2nn3c(-c4ccc(F)cc4)nnc3s2)cc1 the results were ERa SRC1 pot 95, ERa coact inh 24, Smad3 inh 3, FAK blocker 36*, ERb SRC1 inh 14, Candida biofilm 9 and FAK inh conf 9.
CCOc1ccc(N2C(=O)CC(Sc3nc(-c4cccs4)cc(C(F)(F)F)c3C#N)C2=O)cc1 (centres undefined) was read as FAK blocker -7.
`CC(C)(C)C(=O)Nc1nc2c(s1)COc1ccccc1-2` gave ERa SRC1 pot 118, ERa coact inh -11, Smad3 inh 6, FAK blocker 45*, ERb SRC1 inh -8, Candida biofilm 9 and FAK inh conf 30*.
For CCOC(=O)C1CCN(c2nc3cc(OC)ccc3cc2C#N)CC1 the results were ERa SRC1 pot 112, ERa coact inh 7, Smad3 inh 10, FAK blocker 19*, ERb SRC1 inh -6, Candida biofilm 2 and FAK inh conf 0.
O=c1cc(-c2cccc3ccccc23)[nH][nH]1 was read as ERa SRC1 pot 91, ERa coact inh 18, Smad3 inh 3, FAK blocker 23*, ERb SRC1 inh 9, Candida biofilm 2 and FAK inh conf 0.
`CC(C(=O)NCc1ccc2c(c1)OCO2)N1c2cccc3cccc(c23)S1(=O)=O` (centres undefined) gave ERa SRC1 pot 93, ERa coact inh 15, Smad3 inh 7, FAK blocker 6, ERb SRC1 inh 10 and Candida biofilm 10.
`CCCN1CNC(=S)N(c2cccc(C)c2C)C1` gave ERa SRC1 pot 96, ERa coact inh -11, Smad3 inh -13, FAK blocker 2, ERb SRC1 inh -1 and Candida biofilm 6.
For CN1CC(=O)NC1=NC(=O)C12CC3CC(CC(C3)C1)C2 the results were FAK blocker -2.
For CN=C1S/C(=C\c2cc(C)n(-c3ccccc3F)c2C)C(=O)N1C the results were FAK blocker 21* and FAK inh conf 5.
CN1C(=O)/C(=C2\SC(=S)N(CC3CCCO3)C2=O)c2ccccc21 (centres undefined) was read as ERa SRC1 pot 105, ERa coact inh -1, Smad3 inh -6, FAK blocker -5, ERb SRC1 inh -6 and Candida biofilm -1.
For CN1/C(=N\O)c2cccc3cccc1c23 the results were ERa SRC1 pot 79, ERa coact inh -38, Smad3 inh -8, FAK blocker 21*, ERb SRC1 inh -5, Candida biofilm -2 and FAK inh conf 8.

Screening results from PubChem BioAssay.
